Experimental findings from PubChem BioAssay (NCATS) are described below.

Assay [1] in a line: AP1 Signaling Pathway (AID 357).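 Note: ME-180 reporter cells stimulated with EGF at its EC50 level; % is set by controls: 0 for no effect and ±100 for the full control effect.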 As to conditions: ME-180 AP-1-bla reporter, EGF-induced, beta-lactamase ratio, 5 h. Put shortly:
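AP-1-bla ME-180 cells, Opti-MEM + 0.5% dialyzed FBS, plated overnight 37 °C. Cpd titration + EC50 EGF, 5 h 37 °C. CCF4 2.5 h RT; ex 405, em 460/530 ratio → %activity, AC50.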

The target in assay [2] is Cytochrome P450 1A2 (Homo sapiens) (UniProt P05177). Description: p450-cyp1a2 (AID 410; calls by dose curve; note: potency is the fitted concentration of half-maximal effect;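 for activity change, negative = inhibition: -100% = full effect of reference inhibitor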). As to conditions: recombinant CYP1A2, luciferin-ME demethylation, luminescence; series mostly up to 57 µM. In short, it runs like this: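 Read-out is luminescence from luciferin produced by CYP1A2 demethylation of Luciferin-ME (100uM, at Km). Detection reagent stopped the 60 min NADPH-dependent reaction; signals were normalized to 57 uM furafylline.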

The nature of assay [3]: NFAT Signaling Pathway (AID 444).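 Note: carbachol stimulus at about its EC50 of 1 µM final; % is set by controls: 0 for no effect and ±100 for the full control effect.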 As to conditions: Jurkat NFAT-bla M1, carbachol, beta-lactamase ratio, 5 h; at 38 µM (top of the series) unless noted. Put shortly:
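Jurkat cells carrying an NFAT-driven β-lactamase reporter and co-transfected muscarinic M1 receptor were treated with compound plus carbachol (1 uM final, an EC50 level) for 5 h at 37 °C. CCF4 loading followed for 1 h at RT; 460/530 nm ratio gave %activity.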

A short description of assay [4]: Stat Signaling Pathway (AID 446).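 Note: ME-180 cervical cancer cells given 40 pM IL-6 alongside compound; SIE-controlled beta-lactamase reporter measured as 460/530 nm FRET emission ratio; % is set by controls: 0 for no effect and ±100 for the full control effect.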 The settings on record: ME-180 (cervical carcinoma) SIE beta-lactamase reporter, IL-6 stimulated, 5 h. In short, it runs like this:
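Overnight-plated ME-180 cells bearing a STAT Inducible Element beta-lactamase reporter; 5 h co-exposure to compound and 40 pM IL-6; values normalized to 300 pM IL-6 and 125 nM JAK inhibitor controls.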

Assay [5] addresses Glucocorticoid receptor (Homo sapiens) (UniProt P04150). Description: GR-GFP Redistribution (AID 450;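 active = compounds whose dose series gives a full or clear partial fitted curve of increased nuclear translocation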; note: potency is the fitted concentration of half-maximal effect). The settings on record: U2OS GR-GFP nuclear translocation, laser cytometry, 2 h.
Assay [6] has the same target. The assay can be described thus: GR-EFC Redistribution (AID 451; calls by dose curve; note: potency is the fitted concentration of half-maximal effect). The settings on record: CHO-K1 GR-EFC translocation, beta-gal luminescence, 2 h. In short, it runs like this: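 CHO-K1 cells stably expressing nuclear-localized β-gal enzyme acceptor and GR fused C-terminally to the enzyme donor fragment; ligand-driven nuclear translocation restores β-gal by complementation. Compounds titrated up to 46 uM final, 2 h at 37 °C; luminescence read.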

Assay [7] deals with Mitogen-activated protein kinase 10 (Mus musculus) (UniProt Q61831). The assay can be described thus: JNK3 AlphaScreen Assay (AID 530).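 Note: kinase came from lysate of stimulated human HepG2 cells; % is set by controls: 0 for no effect and ±100 for the full control effect.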 The settings on record: JNK3 lysate, c-Jun phosphorylation; series mostly up to 57.1 µM. Put shortly: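 Biotinylated GST-cJun(1-79) served as substrate for JNK3 in HepG2 lysates stimulated with IL-1beta and TNF-alpha. ATP was 10 uM final, pH 7.6. Ser73 phosphorylation was quantified by AlphaScreen (680 nm excitation).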

Assay [8] concerns the target 3',5'-cyclic-AMP phosphodiesterase 4B (Homo sapiens) (UniProt Q07343). The assay can be described thus: qHTS Assay for Inhibitors of PDE-IV (AID 607; active = well fitted activation curve with a large enough effect in the main read-out, with a control signal flat, not every such curve was filed as active; note: % of control where 0% means no effect). The settings on record: HEK293 ACTOne CNG channel cells, membrane potential fluorescence; series mostly up to 22.9 µM. In short, it runs like this:
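Live HEK293 cells with a modified cyclic nucleotide-gated (CNG) channel report intracellular cAMP via membrane-potential dye fluorescence (ex 535/em 590 nm). Endogenous PDE-IV was targeted. Compounds were tested at up to 22.9 uM final; RO 20-1724 100 uM served as control.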

Assay [9] addresses Lysosomal acid glucosylceramidase (Homo sapiens) (UniProt P04062). Description: Glucocerebrosidase-p2 (AID 348; in the data active = potency below about 10 µM; note: potency is the fitted concentration of half-maximal effect). The settings on record: purified GBA, blue fluorogenic substrate, 40 min. In short, it runs like this:
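Normal human glucocerebrosidase (0.2 nM) with blue fluorogenic substrate (80 uM final) in citrate/phosphate pH 5.9 with 10mM sodium taurocholate, 0.01% tween-20; 40 min RT, NaOH/glycine stop; fluorescence Ex 365/Em 440; AC50 from a titration from 0.6 nM upwards.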

Assay [10] in a line: Cell Viability - BJ (AID 421; calls by dose curve;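 note: potency is the fitted concentration of half-maximal effect; cells exposed to compound for 40 hours at 37 °C before readout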). As to conditions: BJ fibroblast viability, qHTS. Put shortly:
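Quantitative HTS: ATP depletion in BJ cells after 40 hr compound exposure in complete culture medium, detected with CellTiter-Glo; AC50 from standard Hill fits.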

Assay [11] can be described thus: Cell Viability - Jurkat (AID 426;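 active = dose-dependent loss of cell ATP signal giving a full or clear fitted curve, ranked by lower potency value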; note: potency is the fitted concentration of half-maximal effect). As to conditions: qHTS. Put shortly:
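Cytotoxicity was scored as loss of cellular ATP, measured by luciferase-based luminescence, in Jurkat clone E6-1 cells after 40 h compound treatment; tamoxifen and doxorubicin served as positive controls.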

Assay [12] in a line: Cell Viability - Hek293 (AID 427;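 active = compounds whose dose-response curve shows a full or clear partial loss of cell viability, called from curve shape rather than a numeric limit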;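 note: potency is the fitted concentration of half-maximal effect; cells exposed to compound for 40 hours at 37 °C before reading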). The settings on record: qHTS. In short, it runs like this: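 AC50 values derive from Hill-modelled concentration-response of ATP-based luminescence, normalized between DMSO-only and 100 uM tamoxifen controls. Cells were exposed in complete culture medium for 40 hr at 37 °C before detection.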
Assay [13] can be described thus: Cell Viability - MRC5 (AID 434; calls by dose curve;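 note: potency is the fitted concentration of half-maximal effect; potency reflects cytotoxicity seen as loss of intracellular ATP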). As to conditions: MRC5 lung fibroblast viability, qHTS. Put shortly:
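Decrease in intracellular ATP, quantified by luciferase light output, reflects compound toxicity toward MRC5 cells exposed for 40 hr in complete culture medium. Concentration-response curves, scaled between DMSO and 100 uM tamoxifen, gave AC50 values.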

A short description of assay [14]: Cell Viability - SK-N-SH (AID 435; calls by dose curve;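 note: potency is the fitted concentration of half-maximal effect; compound exposure lasted 40 h at 37 °C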). As to conditions: SK-N-SH neuroblastoma cell viability qHTS. Put shortly:
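SK-N-SH human neuroblastoma cells (1500/well) were exposed to compounds in complete medium for 40 h at 37 °C, and intracellular ATP was then measured by CellTiter-Glo luminescence. AC50 was taken from Hill fits, normalized to DMSO and 100 uM tamoxifen.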

A short description of assay [15]: Cell Viability - NIH 3T3 (AID 541; active = well fitted curve in the direction sought with a large enough effect; an effect the other way counts as inactive or inconclusive; note: potency is the fitted concentration of half-maximal effect; nearly all actives have a fitted effect of over 25% in size). As to conditions: NIH 3T3 cell viability, qHTS; activity change, negative = cytotoxicity: at 92.2 µM (top of the series). In short, it runs like this:
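In this cytotoxicity screen, acute toxicity is scored as an ATP drop measured by CellTiter-Glo in NIH 3T3 fibroblasts following a 40 hr, 37 °C incubation with compound.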

Assay [16] can be described thus: Cell Viability - HUV-EC-C (AID 542; active = well fitted curve in the direction sought with a large enough effect; an effect the other way counts as inactive or inconclusive; note: nearly all actives have a fitted effect of over 35% in size; note: potency is the fitted concentration of half-maximal effect). The settings on record: HUV-EC-C endothelial cell viability, qHTS; series mostly up to 92.2 µM. Put shortly:
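Concentration-dependent ATP loss in HUV-EC-C cells is the measure. Exposure lasts 40 hr at 37 °C; luminescence follows CellTiter-Glo addition, and Hill fits give AC50.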

A short description of assay [17]: Cell Viability - Renal Proximal Tubule (AID 545; active = well fitted curve in the direction sought with a large enough effect; an effect the other way counts as inactive or inconclusive;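 note: 0% = DMSO only and -100% = 100 µM tamoxifen; nearly all actives have a fitted effect of over 40% in size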). The settings on record: renal proximal tubule cells viability, primary cells of rat origin; activity change, negative = cytotoxicity: at 91.7 µM (top of the series). Put shortly:
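Primary rat renal proximal tubule cells (1000/well) were treated with compounds for 40 hr at 37 °C in complete medium. Intracellular ATP was measured by CellTiter-Glo luminescence, and AC50 values came from Hill-equation fits of concentration-response data.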

The nature of assay [18]: Cellular Toxicity (caspase-3) HepG2 (AID 654; active = well fitted curve in the direction sought with a large enough effect; an effect the other way counts as inactive or inconclusive;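 note: cells exposed to compound for 16 hours before reading; 0% = DMSO alone and 100% = caspase signal from 100 µM tamoxifen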). As to conditions: HepG2 caspase-3 activation, luminescence; series mostly up to 92.2 µM. In short, it runs like this:
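Concentration-response AC50 values reflect caspase-3/7 induction in HepG2 cells after 16 hours of compound exposure, quantified by luminescence from liberated aminoluciferin and referenced to 100 uM tamoxifen as full stimulation.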

Assay [19] in a line: Cellular Toxicity (caspase-3) Jurkat (AID 655; active = well fitted curve in the direction sought with a large enough effect; an effect the other way counts as inactive or inconclusive;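 note: cells exposed to compound for 16 h at 37 °C before reading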; note: potency is the fitted concentration of half-maximal effect). The settings on record: Jurkat caspase-3 activation, luminescence; series mostly up to 92.2 µM. In short, it runs like this:
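Jurkat cells (5000/well) in complete medium were treated with compounds for 16 hr at 37 °C, then Caspase-Glo 3/7 luminescence was read after 20 min at room temperature. Data normalized to DMSO (basal) and 100 uM tamoxifen (100%); AC50 from Hill fit.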

A short description of assay [20]: Cell Viability - H-4-II-E (AID 543; active = well fitted curve in the direction sought with a large enough effect; an effect the other way counts as inactive or inconclusive; note: potency is the fitted concentration of half-maximal effect; nearly all actives have a fitted effect of over 35% in size). The settings on record: H-4-II-E rat hepatoma viability; series mostly up to 92.2 µM. Put shortly:
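AC50 from Hill-modelled qHTS concentration-response curves. H-4-II-E rat hepatoma cells in complete medium, 40 hr exposure at 37 °C, viability by CellTiter-Glo ATP luminescence.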

Values joined by “and” are separate entries in the source; they are usually repeats but may differ in a detail not shown here. Equal entries are not always repeated. A number with no mark means an inactive call. Inconclusive results are not listed. Active and inactive are the calls of the source. Unless noted, calls come from the whole dose curve; as a rule, active = well fitted curve in either direction with a large enough effect (not every such curve was filed as active); inconclusive = small, poorly fitted or top-dose-only effect, or another doubt; inactive = flat fitted curve, though single readings scatter.

Sequence of Glucocorticoid receptor (Homo sapiens) (P04150 whole entry, looked up, the tested form may be a part): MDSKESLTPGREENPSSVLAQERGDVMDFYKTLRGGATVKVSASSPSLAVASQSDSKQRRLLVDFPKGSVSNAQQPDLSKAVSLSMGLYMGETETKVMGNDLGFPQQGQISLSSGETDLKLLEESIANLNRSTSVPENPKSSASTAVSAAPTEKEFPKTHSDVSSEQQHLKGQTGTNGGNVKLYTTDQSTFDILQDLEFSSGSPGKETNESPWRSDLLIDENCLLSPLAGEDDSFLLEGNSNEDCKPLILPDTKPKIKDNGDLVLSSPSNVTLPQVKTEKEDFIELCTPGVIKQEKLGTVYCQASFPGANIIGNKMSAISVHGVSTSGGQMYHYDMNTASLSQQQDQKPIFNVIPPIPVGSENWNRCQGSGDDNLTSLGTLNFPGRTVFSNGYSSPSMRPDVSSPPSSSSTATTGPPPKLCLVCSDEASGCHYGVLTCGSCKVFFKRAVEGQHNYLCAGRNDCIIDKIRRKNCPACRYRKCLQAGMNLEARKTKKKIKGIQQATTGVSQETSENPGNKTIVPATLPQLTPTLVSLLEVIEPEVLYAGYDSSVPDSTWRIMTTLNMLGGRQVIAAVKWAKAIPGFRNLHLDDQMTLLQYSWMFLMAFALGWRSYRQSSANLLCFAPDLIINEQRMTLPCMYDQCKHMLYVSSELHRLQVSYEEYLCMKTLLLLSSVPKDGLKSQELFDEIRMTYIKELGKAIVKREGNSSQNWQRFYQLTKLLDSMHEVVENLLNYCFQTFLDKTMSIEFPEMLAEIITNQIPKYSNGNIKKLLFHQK
Sequence of Cytochrome P450 1A2 (Homo sapiens) (P05177 whole entry, looked up): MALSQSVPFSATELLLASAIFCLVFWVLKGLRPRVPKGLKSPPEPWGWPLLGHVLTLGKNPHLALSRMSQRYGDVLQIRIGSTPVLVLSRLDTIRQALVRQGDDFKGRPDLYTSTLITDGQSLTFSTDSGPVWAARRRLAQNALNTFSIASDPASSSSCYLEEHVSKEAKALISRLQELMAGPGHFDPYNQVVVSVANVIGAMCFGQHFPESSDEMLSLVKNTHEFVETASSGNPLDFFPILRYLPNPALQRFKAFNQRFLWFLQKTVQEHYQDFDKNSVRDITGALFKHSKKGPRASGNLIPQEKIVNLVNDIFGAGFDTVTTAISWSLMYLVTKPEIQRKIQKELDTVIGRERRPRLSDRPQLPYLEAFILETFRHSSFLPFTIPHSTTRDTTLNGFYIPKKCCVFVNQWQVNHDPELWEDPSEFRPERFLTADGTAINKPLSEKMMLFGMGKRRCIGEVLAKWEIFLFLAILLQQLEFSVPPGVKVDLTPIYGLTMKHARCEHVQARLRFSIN
Sequence of 3',5'-cyclic-AMP phosphodiesterase 4B (Homo sapiens) (Q07343 whole entry, looked up): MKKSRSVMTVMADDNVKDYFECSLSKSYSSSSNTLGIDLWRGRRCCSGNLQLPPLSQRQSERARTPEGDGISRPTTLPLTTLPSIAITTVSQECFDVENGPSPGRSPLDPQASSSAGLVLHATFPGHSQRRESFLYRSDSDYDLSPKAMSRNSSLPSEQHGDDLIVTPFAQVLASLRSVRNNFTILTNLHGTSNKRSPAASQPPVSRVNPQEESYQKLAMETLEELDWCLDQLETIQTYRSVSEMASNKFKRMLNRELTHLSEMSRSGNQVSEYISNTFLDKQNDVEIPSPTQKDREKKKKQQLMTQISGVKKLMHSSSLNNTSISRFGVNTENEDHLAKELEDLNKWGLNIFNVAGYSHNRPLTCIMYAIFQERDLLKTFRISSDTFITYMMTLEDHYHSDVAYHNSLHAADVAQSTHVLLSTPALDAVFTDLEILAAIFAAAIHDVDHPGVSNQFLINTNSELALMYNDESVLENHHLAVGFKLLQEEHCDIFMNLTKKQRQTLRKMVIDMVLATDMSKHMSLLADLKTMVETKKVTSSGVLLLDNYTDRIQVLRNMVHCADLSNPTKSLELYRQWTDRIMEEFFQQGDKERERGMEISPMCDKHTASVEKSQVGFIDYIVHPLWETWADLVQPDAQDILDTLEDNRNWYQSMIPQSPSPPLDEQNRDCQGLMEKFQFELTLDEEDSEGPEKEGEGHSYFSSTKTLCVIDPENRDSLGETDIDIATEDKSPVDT
Sequence of Lysosomal acid glucosylceramidase (Homo sapiens) (P04062 whole entry, looked up): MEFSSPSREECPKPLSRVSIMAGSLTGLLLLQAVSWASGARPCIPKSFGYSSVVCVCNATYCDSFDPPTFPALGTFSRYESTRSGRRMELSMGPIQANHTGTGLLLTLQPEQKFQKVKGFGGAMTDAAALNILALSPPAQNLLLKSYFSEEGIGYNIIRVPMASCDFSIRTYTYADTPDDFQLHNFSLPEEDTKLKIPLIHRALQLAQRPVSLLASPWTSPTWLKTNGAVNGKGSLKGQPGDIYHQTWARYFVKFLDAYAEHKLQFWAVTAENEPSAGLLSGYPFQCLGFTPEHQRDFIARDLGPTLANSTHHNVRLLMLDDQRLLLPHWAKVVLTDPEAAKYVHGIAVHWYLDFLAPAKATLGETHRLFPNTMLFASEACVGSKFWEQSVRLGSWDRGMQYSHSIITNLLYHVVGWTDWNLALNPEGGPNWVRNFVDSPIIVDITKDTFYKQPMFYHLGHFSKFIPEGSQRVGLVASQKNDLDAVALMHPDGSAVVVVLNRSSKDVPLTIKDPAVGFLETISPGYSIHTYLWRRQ

For `CC(C)(C=O)Cc1cc(C(C)(C)C)c(O)c(C(C)(C)C)c1`, the activity change, negative = inhibition in assay [1] (at 38 µM (top of the series)) was 5.89%; in [3], -17.5%. Besides, the Potency was 25.1 µM (active) in [2], over 46 µM in assay [5] and over 46 µM in assay [6]. For the same molecule, in assay [4] (at 38 µM (top of the series)), the activity, negative = inhibition is -12.1%. The Potency entry in assay [7] was “inactive”. Also, the molecule was classed as inactive in assay [8].
For the molecule `COc1cccc(C(=O)NCCN2CCN(c3ccc(Cl)cc3)CC2)c1`, the results for the activity change, negative = inhibition in assay [1] (at 38 µM (top of the series)) and in [3] were -7.5% and 2.58%, respectively. For the same molecule, the Potency was 12.6 µM (active) in [2] and over 46 µM in assay [5]. Also, the activity, negative = inhibition in assay [4] (at 38 µM (top of the series)) was 0.921%. The molecule was classed as inactive in assay [8].
For `COC(=O)c1c(C)[nH]c(C)c1C(=O)c1ccccc1Cc1ccccc1`, the results for the activity change, negative = inhibition in [1] (at 38 µM (top of the series)) and in [3] were -27.5% and 4.44%, respectively. Besides, the Potency in assay [2] was 1.26 µM (active) and 251 nM (active); in [5], over 46 µM; in assay [6], over 46 µM. Further, the activity, negative = inhibition in assay [4] (at 38 µM (top of the series)) was -23%. Moreover, in [7], the Potency entry is “inactive”. Besides, in assay [8], the outcome was inactive.
With `CN1[C@@H]2CC[C@H]1CC(OC(c1ccccc1)c1ccccc1)C2` (stereo partly drawn), the Potency in assay [9] was over 11.4 µM; in [5], over 46 µM; in assay [6] it was > 46 µM and > 9.22 µM. For the same molecule, the activity change, negative = inhibition in [1] (at 7.69 µM (top of the series)) is 12.3%; in assay [3], -83.5% [at 7.69 µM] (active). The Potency entry in assay [2] and in assay [7] was “inactive” each time. For the same molecule, the activity, negative = inhibition in assay [4] (at 7.69 µM (top of the series)) is 0.0599%; in assay [4] (at 38 µM (top of the series)), -14.8%. In addition, the molecule was called inactive in [8].
Turning to `Oc1ccccc1O`, the activity change, negative = inhibition in [1] (at 38 µM (top of the series)) was -9.38%; in assay [3], 1.49%. Further, the Potency result in assay [2], in [7], in assay [16], in assay [18] and in [19] was “inactive” in each case. In addition, the Potency is over 92 µM in [10]; 3.17 µM (active) in [11]; 30.1 µM (active) in assay [12]; over 92 µM in assay [13]; over 92 µM in assay [14]; 1.26 µM (active) in assay [15]. In addition, the activity change, negative = cytotoxicity in assay [17] is -24.1%. For the same molecule, the result in assay [8] was inactive.
Consider `Cn1c(=O)c2[nH]c(-c3ccccc3)nc2n(C)c1=O`, for which the activity change, negative = inhibition in assay [1] (at 38 µM (top of the series)) was 14.7%; in assay [3], 3.48%. The Potency in assay [2] was 2 µM (active); in assay [6] it was over 46 µM. Besides, the activity, negative = inhibition in assay [4] (at 38 µM (top of the series)) was -0.0891%. Also, the Potency entry in assay [7] is “inactive”. Also, the molecule was classed as inactive in assay [8].
Take `c1cnc2c(c1)ccc1cccnc12`: the Potency is over 11.4 µM in assay [9]; 3.98 µM (active) and 2 µM (active) in [2]; over 92 µM in assay [10]; 8.24 µM (active) in assay [11]; 2.4 µM (active) in [12]; over 92 µM in assay [13]. The Potency is 3.86 µM (active) in assay [14]; > 46 µM and > 9.22 µM in assay [6]; 2.51 µM (active) in assay [15]; 12.6 µM (active) in assay [16]; 2.51 µM (active) in assay [20]; 6.31 µM (active) in assay [19]. In addition, the activity change, negative = inhibition in assay [1] (at 7.69 µM (top of the series)) was -13.2%; in assay [1] (at 38 µM (top of the series)) it was 0.206%. In assay [4] (at 38 µM (top of the series)), the activity, negative = inhibition is -9.47%. Further, the Potency result in assay [7] and in assay [18] was “inactive” throughout. In addition, in [17], the activity change, negative = cytotoxicity was -87.9% (active). For the same molecule, the call in [8] was inactive.
